The values below come from PubChem BioAssay.

For assay [1], the system named is Hepatitis C virus NS3 helicase. The assay can be described thus: HCV NS3 helicase inhibitors, primary screen, biochemical, fluorescence polarization, NIH Clinical Collection (AID 743270; call rule not given here). The following applies: NS3 helicase binding to Cy5-dT15 DNA, stronger effect = higher value, concentration not given here. A general note: Fluorescence polarisation rises when a labelled molecule tumbles more slowly, as on binding a larger partner.

Assay [2] deals with 6-phosphogluconate dehydrogenase, decarboxylating (Homo sapiens) (UniProt P52209). The assay can be described thus: 6PGD enzyme inhibitors, primary screen, biochemical, human, recombinant enzyme, NADPH absorbance (AID 1159550;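 active = at least 20% inhibition of 6-phosphogluconate dehydrogenase activity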). The following applies: recombinant 6PGD, NADPH absorbance 341 nm; at 10 µM; stronger effect = higher value.
Assay [3] can be described thus: modulation of C. elegans fzo-1 (AID 1259413; call rule not given here;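 also: fzo-1 mutant C. elegans worms in liquid wells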). The following applies: C. elegans fzo-1 modulator screen, mean read-out; stronger effect = higher value.
Assay [4] is described as follows: differential killing of epithelial or mesenchymal cells, primary screen, imaging, PC-3E GFP, TEM4-18 mCherry, co-culture (AID 1345086;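 active = compounds killing one labelled cell type while sparing the other, by normalised counts and ratio limits, not self-fluorescent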;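 as to all read-outs here: cells exposed to compound for 72 h before imaging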;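 as to red/green cell ratio (normalised): normalised mesenchymal count divided by normalised epithelial count so high means epithelial killing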). The conditions noted are these: imaging cell counts, at 1 µM; for red/green cell ratio (normalised): actives lie on both sides, counts scaled to control wells, 1 = unselective.
The nature of assay [5]: survival rescue of mitochondrial mutant cells in low glucose, primary screen, MELAS cybrids, Rieske KO mouse fibroblasts, CellTiter-Glo (AID 1508586;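 active = mean z-score across replicates of 1.96 or higher in either the MELAS or the Rieske mutant cell line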;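 also: z relative to plate mean and SD of compound and empty wells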).
The nature of assay [6]: ovarian cancer cell viability with rucaparib, profiling panel, oncology-focused library, rucaparib conditional (AID 1508598). The following applies: patient-derived ovarian cancer cells, CellTiter-Glo viability, 144 h, stronger effect = lower value. (In ATP-based viability assays light output follows the ATP content of the culture.)
The target of assay [7] is NAD(+) hydrolase SARM1 (Homo sapiens) (UniProt Q6SZW1). In words: SARM1 TIR NADase inhibitors, cell lysate, NAD-Glo luminescence (AID 1508614;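 active = compound whose remaining NAD level is above about 45 nM, limit read from the data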;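 also: higher remaining NAD means stronger inhibition of SARM1 NADase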). The conditions noted are these: SAM-TIR HEK293T lysate NADase, at 1 µM, stronger effect = higher value.
The target of assay [8] is Mitogen-activated protein kinase 7 (Homo sapiens) (UniProt Q13164). In words: ERK5 transactivation activators in reporter cells, primary screen, cell-based, HTS (AID 1508626;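 active = luciferase signal above three times the same-plate solvent-only control wells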;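 also: luciferase driven by Gal4-ERK5 fusion binding five Gal4 sites before minimal TATA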). The conditions noted are these: HeLa Gal4-ERK5 transactivation, 18 h, at 5 µM, stronger effect = higher value.
A short description of assay [9]: viability rescue of complex I mutant cybrids, primary screen, cell-based, galactose medium, ATP luminescence (AID 1645843;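 active = z-score of at least 1.8 in each of two replicates, scored against plate mean and spread of sample wells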;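 also: positive z means more ATP and so rescue of galactose-driven cybrid death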). The conditions noted are these: complex I mutant cybrid cells, 72 h, stronger effect = higher value.
Assay [10] in a line: ICB984 medulloblastoma cell growth inhibition, synergistic combos for chromothripsis tumors, cisplatin or BGB combos (AID 1671451; call rule not given here;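 also: cells exposed for 96 hours before readout; 0% = vehicle DMSO and 100% = killing by high DMSO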). The conditions noted are these: ICB984 medulloblastoma cells, drug combinations, stronger effect = higher value.
[11] abbreviates: measured here: epithelial PC-3E GFP cell survival.
The mark [12] stands for this setting: measured here: mesenchymal TEM4-18 mCherry cell survival.
The mark [13] stands for this setting: MELAS cybrid survival, CellTiter-Glo 48 h, stronger effect = higher value.
Setting [14] is: Rieske KO mouse fibroblast survival, CellTiter-Glo 72 h.

Where “and” joins values, the source holds several entries; their conditions need not be identical. Identical values can stand only once. Calls of active or inactive are those of the source.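 The calls were made as follows, unless noted: active = normalized viability below 100% at a tested concentration; inactive = the rest.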

Sequence of 6-phosphogluconate dehydrogenase, decarboxylating (Homo sapiens) (P52209 whole entry, looked up): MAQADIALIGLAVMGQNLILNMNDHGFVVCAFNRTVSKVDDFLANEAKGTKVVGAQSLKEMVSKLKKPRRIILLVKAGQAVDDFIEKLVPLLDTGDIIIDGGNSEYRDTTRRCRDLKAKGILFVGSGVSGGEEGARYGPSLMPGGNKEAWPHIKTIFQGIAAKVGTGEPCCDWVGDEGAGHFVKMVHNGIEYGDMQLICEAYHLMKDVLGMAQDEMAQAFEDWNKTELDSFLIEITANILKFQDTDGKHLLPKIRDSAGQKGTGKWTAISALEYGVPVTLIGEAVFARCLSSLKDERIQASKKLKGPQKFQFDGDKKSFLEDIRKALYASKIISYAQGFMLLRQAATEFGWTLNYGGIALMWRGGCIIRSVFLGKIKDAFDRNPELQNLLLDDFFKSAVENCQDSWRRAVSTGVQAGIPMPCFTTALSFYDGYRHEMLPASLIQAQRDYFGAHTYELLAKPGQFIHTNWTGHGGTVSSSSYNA
Sequence of Mitogen-activated protein kinase 7 (Homo sapiens) (Q13164 whole entry, looked up, the tested form may be a part): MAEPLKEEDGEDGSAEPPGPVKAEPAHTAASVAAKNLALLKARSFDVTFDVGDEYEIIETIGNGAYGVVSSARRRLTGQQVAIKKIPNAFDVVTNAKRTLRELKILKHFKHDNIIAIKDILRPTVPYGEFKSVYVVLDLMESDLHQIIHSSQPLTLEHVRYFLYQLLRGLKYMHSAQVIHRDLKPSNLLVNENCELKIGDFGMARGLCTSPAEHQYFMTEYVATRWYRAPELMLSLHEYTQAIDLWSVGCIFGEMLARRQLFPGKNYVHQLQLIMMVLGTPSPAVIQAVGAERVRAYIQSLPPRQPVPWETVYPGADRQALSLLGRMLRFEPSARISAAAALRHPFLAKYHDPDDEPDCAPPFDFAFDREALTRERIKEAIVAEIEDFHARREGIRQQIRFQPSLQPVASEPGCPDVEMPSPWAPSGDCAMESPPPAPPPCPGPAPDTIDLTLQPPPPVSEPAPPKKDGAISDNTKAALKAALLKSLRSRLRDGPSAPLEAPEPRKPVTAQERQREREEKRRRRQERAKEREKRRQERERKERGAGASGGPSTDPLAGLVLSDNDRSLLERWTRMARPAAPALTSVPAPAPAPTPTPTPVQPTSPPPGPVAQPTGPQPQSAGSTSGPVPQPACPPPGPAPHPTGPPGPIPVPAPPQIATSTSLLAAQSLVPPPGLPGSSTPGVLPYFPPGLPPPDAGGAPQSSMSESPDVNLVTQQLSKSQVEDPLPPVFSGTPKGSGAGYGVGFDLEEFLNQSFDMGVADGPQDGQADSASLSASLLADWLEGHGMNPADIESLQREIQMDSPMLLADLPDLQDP
Sequence of NAD(+) hydrolase SARM1 (Homo sapiens) (Q6SZW1 whole entry, looked up, the tested form may be a part): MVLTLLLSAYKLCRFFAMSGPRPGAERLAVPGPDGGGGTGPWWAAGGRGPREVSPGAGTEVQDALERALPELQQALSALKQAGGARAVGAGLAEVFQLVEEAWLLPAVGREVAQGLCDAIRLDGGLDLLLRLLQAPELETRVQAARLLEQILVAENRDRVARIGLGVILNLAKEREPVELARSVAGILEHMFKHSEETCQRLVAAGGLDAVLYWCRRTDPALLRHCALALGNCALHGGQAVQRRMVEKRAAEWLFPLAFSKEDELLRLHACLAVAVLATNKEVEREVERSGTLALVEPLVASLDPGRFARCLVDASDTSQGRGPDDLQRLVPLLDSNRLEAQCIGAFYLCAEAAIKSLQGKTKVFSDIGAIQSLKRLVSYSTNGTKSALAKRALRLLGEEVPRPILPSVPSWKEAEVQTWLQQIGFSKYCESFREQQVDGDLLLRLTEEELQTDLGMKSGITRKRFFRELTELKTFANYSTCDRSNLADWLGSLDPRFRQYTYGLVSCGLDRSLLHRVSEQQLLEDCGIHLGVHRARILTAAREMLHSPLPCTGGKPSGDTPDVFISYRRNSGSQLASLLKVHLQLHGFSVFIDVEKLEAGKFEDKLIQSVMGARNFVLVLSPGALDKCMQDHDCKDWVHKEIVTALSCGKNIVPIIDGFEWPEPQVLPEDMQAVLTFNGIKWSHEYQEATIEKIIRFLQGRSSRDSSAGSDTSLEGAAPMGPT

As usually defined, the inhibition is the relative decrease from the control value, in per cent. A word on the viability: it is a read-out of living cells in per cent, often relative to untreated cells. Take `CN(C)c1nc(N(C)C)nc(N(C)C)n1`: the inhibition was -2.27% (inactive) in assay [1]; 11.2% (inactive) in [2]; -31.6% and 0.139% in [10] (BGB IC20 combo, at 0.005 µM); -11.1% and -14.4% in assay [10] (BGB IC40 combo, at 0.005 µM); -16% and -10.6% in assay [10] (BGB IC40 combo, at 0.05 µM); -16.4% (inactive) and -22.8% (inactive) in [10] (at 0.5 µM). The inhibition in assay [10] (cisplatin combo, at 0.05 µM) is -16% and -14.5%; in [10] (cisplatin combo, at 0.5 µM), -23.9% and -10.7%; in assay [10] (cisplatin combo, at 5 µM) it was -16.8% and 0.591%; in [10] (measured here: 5 uM single agent, at 5 µM) it was -7.32% and -28.4%. Besides, the mean signal in assay [3] was 270 (inactive). In addition, the red/green cell ratio (normalised) in assay [4] is 1.11 (inactive). Further, the figures for the normalised cell number in assay [4] (setting [11]) and in assay [4] (setting [12]) were 0.98 and 1.08, respectively. The z-score in assay [5] (setting [13]) was -0.405 (inactive) and 0.759 (inactive) and 0.19 (inactive); in assay [5] (setting [14]), 0.906 and 0.36 and 0.155; in [9], 0.975 (inactive) and 0.76 (inactive) and 0.825 (inactive). Besides, the viability in assay [6] (at 0.000305 µM, OCI-C5x cells, with rucaparib 10 µM, 100% = cells with rucaparib alone) was 108% (inactive); in assay [6] (at 0.000305 µM, OCI-C5x cells, without rucaparib), 98.3% (active); in assay [6] (at 0.000305 µM, OCI-P5x cells, with rucaparib 20 µM, 100% = cells with rucaparib alone), 95.7% (active); in [6] (at 0.000305 µM, OCI-P5x cells, without rucaparib), 87% (active); in [6] (at 0.00122 µM, OCI-C5x cells, with rucaparib 10 µM, 100% = cells with rucaparib alone), 112% (inactive); in assay [6] (at 0.00122 µM, OCI-C5x cells, without rucaparib) it was 100% (inactive). Besides, the viability is 95.8% (active) in assay [6] (at 0.00122 µM, OCI-P5x cells, with rucaparib 20 µM, 100% = cells with rucaparib alone); 89% (active) in [6] (at 0.00122 µM, OCI-P5x cells, without rucaparib); 120% (inactive) in assay [6] (at 0.00488 µM, OCI-C5x cells, with rucaparib 10 µM, 100% = cells with rucaparib alone); 101% (inactive) in assay [6] (at 0.00488 µM, OCI-C5x cells, without rucaparib); 101% (inactive) in [6] (at 0.00488 µM, OCI-P5x cells, with rucaparib 20 µM, 100% = cells with rucaparib alone); 92.4% (active) in assay [6] (at 0.00488 µM, OCI-P5x cells, without rucaparib). Besides, the viability in assay [6] (at 0.0195 µM, OCI-C5x cells, with rucaparib 10 µM, 100% = cells with rucaparib alone) was 113% (inactive); in [6] (at 0.0195 µM, OCI-C5x cells, without rucaparib), 100% (inactive); in [6] (at 0.0195 µM, OCI-P5x cells, with rucaparib 20 µM, 100% = cells with rucaparib alone), 102% (inactive); in assay [6] (at 0.0195 µM, OCI-P5x cells, without rucaparib), 96.6% (active); in assay [6] (at 0.0781 µM, OCI-C5x cells, with rucaparib 10 µM, 100% = cells with rucaparib alone) it was 110% (inactive); in assay [6] (at 0.0781 µM, OCI-C5x cells, without rucaparib), 101% (inactive). Also, the viability is 103% (inactive) in assay [6] (at 0.0781 µM, OCI-P5x cells, with rucaparib 20 µM, 100% = cells with rucaparib alone); 106% (inactive) in [6] (at 0.0781 µM, OCI-P5x cells, without rucaparib); 107% (inactive) in assay [6] (at 0.313 µM, OCI-C5x cells, with rucaparib 10 µM, 100% = cells with rucaparib alone); 108% (inactive) in [6] (at 0.313 µM, OCI-C5x cells, without rucaparib); 108% (inactive) in assay [6] (at 0.313 µM, OCI-P5x cells, with rucaparib 20 µM, 100% = cells with rucaparib alone); 99.9% (active) in [6] (at 0.313 µM, OCI-P5x cells, without rucaparib). The viability in assay [6] (at 1.25 µM, OCI-C5x cells, with rucaparib 10 µM, 100% = cells with rucaparib alone) is 96.8% (active); in assay [6] (at 1.25 µM, OCI-C5x cells, without rucaparib), 67.8% (active); in [6] (at 1.25 µM, OCI-P5x cells, with rucaparib 20 µM, 100% = cells with rucaparib alone) it was 78.5% (active); in assay [6] (at 1.25 µM, OCI-P5x cells, without rucaparib) it was 28.8% (active); in assay [6] (at 5 µM, OCI-C5x cells, with rucaparib 10 µM, 100% = cells with rucaparib alone), 109% (inactive); in assay [6] (at 5 µM, OCI-C5x cells, without rucaparib), 97.9% (active). Besides, the viability in assay [6] (at 5 µM, OCI-P5x cells, with rucaparib 20 µM, 100% = cells with rucaparib alone) was 107% (inactive); in [6] (at 5 µM, OCI-P5x cells, without rucaparib), 98.6% (active). Also, in [7], the remaining NAD is 10 nM (inactive). Further, the luciferase signal in [8] is 40 AU (inactive).

Turning to `C=CC(C)(O)CCC=C(C)C` (stereo not drawn), the inhibition in assay [2] was -3.42% (inactive).

`CC(C)NCC(O)COc1ccc(CC(N)=O)cc1` (stereo not drawn): the inhibition in assay [1] was -0.45% (inactive); in assay [2], -17.1% (inactive). For the same compound, the mean signal in assay [3] was 244 (inactive). Moreover, the red/green cell ratio (normalised) in [4] is 0.99 (inactive). In addition, the normalised cell number in assay [4] (setting [11]) amounted to 1.11; in [4] (setting [12]) it was 1.09. Further, the z-score in assay [5] (setting [13]) was -0.4 (inactive); in assay [5] (setting [14]), -0.19. Further, the remaining NAD in assay [7] is 10 nM (inactive). Moreover, the luciferase signal in [8] was 52 AU (inactive).

On to `CCC1(C2OC(C3OC(O)(CO)C(C)CC3C)CC2C)CCC(C2(C)CCC3(CC(O)C(C)C(C(C)C(OC)C(C)C(=O)O)O3)O2)O1` (stereo not drawn), for which the inhibition in assay [2] is 3.18% (inactive).
